Results filed as inconclusive are left out. A structure can be active in one record and inactive in another. Active and inactive are the calls of the source. The calls were made as follows, unless noted: active = hit-call score of the fitted dose curve at least 0.9, where 1 is the maximum; inactive = score below 0.9.
Assays:
[1] = CCTE_Shafer_MEA_dev_per_network_spike_spike_percent: CCTE's Neural Network Formation Assay for Percent of Spikes in a Network Spike, Shafer Lab (AID 2284054)
Method in brief: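 Metric: fraction of spikes falling in a 0.05 s window at network-spike peaks. Recordings were made on days 5, 7, 9 and 12 and collapsed by trapezoidal AUC. Cultures were rat cortical neurons on MEA plates, dosed continuously from plating, re-dosed at media changes.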

[2] = CCTE_Shafer_MEA_dev_AB: CCTE's Alamar Blue Assay for Cytotoxicity in the Neural Network Formation Assay, Shafer Lab (AID 2284083; active = hit-call score of the fitted dose curve at least 0.9, where 1 is the maximum;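 also: resazurin reduction fluorescence as viability of cultured neurons; twelve days of exposure from plating with re-dosing on DIV 5 and 9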)
Method in brief: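 Rat cortical primary cultures, 1.5 x 10^5 cells/well on MEA; continuous compound exposure over 12 days of network development, re-dosed with full medium change DIV 5 and 9. Alamar Blue fluorescence; loss of signal = cytotoxicity vs DMSO baseline.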

[3] = CCTE_Shafer_MEA_dev_mutual_information_norm: CCTE's Neural Network Formation Assay for Mutual Information Normalization, Shafer Lab (AID 2284091);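 as to AC50: mutual information between electrodes summarised as area under curve across four recording days; potency is for a decrease in mutual information relative to DMSO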
Method in brief: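 Shared information across electrodes, tracked on days 5, 7, 9 and 12 of network development and collapsed as trapezoidal area under the curve. Rat cortical cultures were treated continuously from plating, with treatment renewed at feeds on DIV 5 and 9; DMSO baseline, negative-direction fit.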

[4] = CCTE_Shafer_MEA_dev_correlation_coefficient_mean: CCTE's Neural Network Formation Assay for Mean Correlation Coefficient, Shafer Lab (AID 2284093);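 as to AC50: well mean pairwise spike train correlation integrated as AUC over recording days 5 to 12; potency fitted for loss of correlation relative to DMSO vehicle wells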
Method in brief: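 Rat cortical cultures, 1.5 x 10^5 cells/well, dosed from day 0 for 12 days. Spontaneous spikes recorded DIV 5/7/9/12; electrode-pair correlation coefficients averaged, AUC taken. Fit in loss direction vs DMSO.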

[5] = CCTE_Shafer_MEA_dev_LDH: CCTE's Lactate Dehydrogenase Assay for Cytotoxicity in the Neural Network Formation Assay, Shafer Lab (AID 2284068; active = hit-call score of the fitted dose curve at least 0.9, where 1 is the maximum;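 also: exposure for twelve days from plating with re-dosing on DIV 5 and 9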)
Method in brief: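 Rat cortical primary neurons, MEA culture; dosing day 0–12, full medium plus compound exchange DIV 5, 9. Read-out: LDH enzyme activity, spectrophotometric. DMSO = negative control/baseline; signal loss → cytotoxicity.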

[6] = test system: DIO3 (gene 1735); assay: CCTE_GLTED_hDIO3: CCTE's human Deiodinase 3 (DIO3) Inhibition Assay, Great Lakes Toxicology and Ecology Division (GLTED) Lab (AID 2284055; active = hit-call score of the fitted dose curve at least 0.9, where 1 is the maximum;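 also: potency is for inhibition seen as loss of released iodide signal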)
Method in brief: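 Inhibition is read as reduced iodide release, measured spectrophotometrically by the Sandell-Kolthoff cerium/arsenic reaction. Adenovirus-expressed human DIO3 enzyme is exposed to chemical for 3 h, n=3 plates. Iodinated chemicals, nitrite, iron or thiocyanate may interfere.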

[7] = UKN5_HCS_SBAD2_cell_viability: Viability Assessment in the University of Konstanz (UKN) Leist Lab Neurite Outgrowth Assay in human iPSC-derived immature Dorsal Root Ganglia Neurons (UKN5) (AID 2284056)
Method in brief: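 iPSC-derived immature peripheral neurons (SBAD2) seeded on Matrigel with CHIR99021, SU5402 and DAPT, dosed 1 h later for 24 h. Viability from Hoechst H-33342 and calcein-AM live staining, high-content imaging; bidirectional fit versus DMSO.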

[8] = UKN5_HCS_SBAD2_neurite_outgrowth: University of Konstanz (UKN) Leist Lab Neurite Outgrowth Assay in human iPSC-derived immature Dorsal Root Ganglia Neurons (UKN5) (AID 2284070); conditions: actives raise or lower the signal
Method in brief: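 Neurite area from calcein-AM high-content images after 24 h exposure (staining included), with H-33342 for viability, fitted both directions against DMSO. Cells: thawed immature SBAD2 peripheral neurons, 100.000 cells/cm2, with CHIR99021, SU5402, DAPT; dosing 1 h after seeding.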

[9] = CCTE_Shafer_MEA_acute_LDH: CCTE's Lactate Dehydrogenase Assay for Cytotoxicity in the Neural Acute Assay, Shafer Lab (AID 2284086; active = hit-call score of the fitted dose curve at least 0.9, where 1 is the maximum;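 also: active means LDH release rises above DMSO vehicle level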)
Method in brief: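 LDH released during 40 min compound exposure of primary rat cortical cultures, quantified by absorbance at 490 nm in collected medium. Fitting direction positive versus DMSO vehicle.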

[10] = UKN2_HCS_IMR90_neural_migration: University of Konstanz (UKN) Leist Lab Neural Crest Cell Migration Assay in human induced IMR90 Pluripotent Stem Cells (UKN2) (AID 2284204); conditions: actives raise or lower the signal
Method in brief: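 High-content imaging of calcein-AM and Hoechst stained cells quantifies migration into a stopper-defined gap after 24 h compound exposure. Neural crest cells from IMR90 iPSC migrated 24 h in EGF/FGF N2-S medium before dosing; DMSO baseline.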

[11] = UKN4_HCS_LUHMES_neurite_outgrowth: University of Konstanz (UKN) Leist Lab Neurite Outgrowth Assay in human LUHMES cells (UKN4) (AID 2284206); conditions: actives raise or lower the signal
Method in brief: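 After 24 h compound treatment beginning shortly after replating of 2-day-differentiated LUHMES cells, calcein-AM and H-33342 live staining allowed high-content imaging of neurite area and viability. Fitted bidirectionally against DMSO.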

[12] = IUF_NPC1b_proliferation_BrdU_72hr: Leibniz Research Institute for Environmental Medicine (IUF) 72-hour Neural Progenitor Cell Bromodeoxyuridine (BrdU) Proliferation Assay (NPC1b) (AID 2284207)
Method in brief: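 Human fetal cortex-derived (GW 16-19) neural progenitor spheres, 0.25-0.35 mm, one per well in EGF/FGF proliferation medium, exposed to compound for 72 h at 37C, pH 7.2-7.6. BrdU incorporation over the final 16 h read by luminescence ELISA, relative to DMSO.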

[13] = IUF_NPC1a_proliferation_area_72hr: Leibniz Research Institute for Environmental Medicine (IUF) 72-hour Neural Progenitor Cell Proliferation Area Assay (NPC1a) (AID 2284208)
Method in brief: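 Single 0.25–0.35 mm human fetal neural progenitor spheres in proliferation medium with EGF and FGF, exposed 72 h from plating without renewal at 37C, pH 7.2-7.6. Sphere area growth measured by automated phase-contrast imaging, relative to DMSO.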

[14] = IUF_NPC1_viability_72hr: Viability Assessment at 72 hours in the Leibniz Research Institute for Environmental Medicine (IUF) Neural Progenitor Cell Proliferation Assay (NPC1) (AID 2284209)
Method in brief: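 Viability was measured by resazurin-to-resorufin fluorescence (alamar blue) after 72 h of continuous exposure without compound renewal. Each well held one hNPC sphere (gestational week 16-19 fetal cortex, 0.25-0.35 mm) cultured in EGF/FGF proliferation medium at 37C and pH 7.2-7.6.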

[15] = CCTE_Mundy_HCI_Cortical_Synap_Neur_Matur_NeuriteSpotCountPerNeuriteLength: CCTE's Synaptogenesis and Neurite Maturation Assay in rat cortical cells for Neurite Spot Count per Neurite Length, Mundy Lab (AID 2284210)
Method in brief: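 Synaptophysin spots per unit neurite length, measured by automated imaging of MAP2/synaptophysin/Hoechst-stained neurons. Cultures from rat cortex received chemical at DIV 7 with media change through DIV 12; glial growth arrested by AraC at DIV 5; DMSO baseline.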

[16] = CCTE_Mundy_HCI_Cortical_NOG_NeuriteLength: CCTE's Neurite Outgrowth Assay in rat cortical cells for Neurite Length, Mundy Lab (AID 2284213);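 also: neurites imaged about 48 to 50 h after chemical exposure began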
Method in brief: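 First, rat primary cortical cells were plated and, 2 h later, given test chemical as a 1/10 dilution. Finally, βIII-tubulin immunostaining enabled automated imaging of neurite length.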

[17] = CCTE_Mundy_HCI_Cortical_Synap_Neur_Matur_NeuriteLength: CCTE's Synaptogenesis and Neurite Maturation Assay in rat cortical cells for Neurite Length, Mundy Lab (AID 2284214)
Method in brief: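 Neurite length quantified by automated high-content imaging of MAP2, synaptophysin and Hoechst staining. Rat cortical cells received chemical from DIV 7 to DIV 12 […], glial growth arrested by AraC at DIV 5; DMSO baseline.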

[18] = CCTE_Shafer_MEA_acute_AB: CCTE's Alamar Blue Assay for Cytotoxicity in the Neural Acute Assay, Shafer Lab (AID 2284069; active = hit-call score of the fitted dose curve at least 0.9, where 1 is the maximum;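 also: active compounds lower the viability signal compared with DMSO wells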)
Method in brief: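 Read-out: resazurin fluorescence (ex 544, em 590 nm) after CTB reagent at 1:6 dilution in fresh media. Cells: primary rat cortical neuron networks, DIV 13 or 15, chemically exposed on MEA plates; DMSO as negative control/baseline.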

O=C(OC(=O)C(F)(F)C(F)(F)F)C(F)(F)C(F)(F)F
outcome [1]: inactive
outcome [2]: inactive
outcome [3]: inactive
outcome [4]: inactive

OCC(F)(F)C(F)(F)C(F)(F)C(F)(F)C(F)(F)C(F)(F)C(F)(F)C(F)(F)C(F)(F)C(F)(F)C(F)(F)F
AC50 [1]: 9.08 µM (active)
outcome [1]: inactive
AC50 [5]: 9.45 µM (active)
outcome [5]: inactive
AC50 [2]: 18.9 µM (active)
outcome [2]: inactive
AC50 [3]: 4.61 µM (active)
outcome [3]: inactive
AC50 [4]: 8.06 µM (active)
outcome [4]: inactive

NC(=NCCCCCCN=C(N)/N=C(\N)Nc1ccc(Cl)cc1)/N=C(\N)Nc1ccc(Cl)cc1
AC50 [6]: 2.65 µM (active)

O=C(O)CCC(F)(F)C(F)(F)C(F)(F)C(F)(F)C(F)(F)F
outcome [1]: inactive
outcome [5]: inactive
outcome [3]: inactive
outcome [4]: inactive

O=C(CCCN1CCC(O)(c2ccc(Cl)cc2)CC1)c1ccc(F)cc1
AC50 [1]: 2.98 µM (active)
AC50 [7]: 55.6 µM (active)
AC50 [5]: 7.35 µM (active)
AC50 [8]: 20.2 µM (active)
outcome [2]: inactive
outcome [9]: inactive
AC50 [3]: 0.163 µM (active)
AC50 [4]: 1.74 µM (active)
outcome [10]: inactive
AC50 [11]: 13.1 µM (active)
outcome [12]: inactive
outcome [13]: inactive
outcome [14]: inactive
AC50 [15]: 50 µM (active)
AC50 [16]: 6.16 µM (active)
AC50 [17]: 21.2 µM (active)

O=CC(F)(F)C(F)(F)C(F)(F)F
outcome [1]: inactive
outcome [2]: inactive
outcome [3]: inactive
outcome [4]: inactive

C=CC(F)(F)C(F)(F)C(F)(F)C(F)(F)F
outcome [1]: inactive
outcome [2]: inactive
outcome [3]: inactive
outcome [4]: inactive

FC(F)=C(F)C(F)(F)C(F)(F)C(F)(F)C(F)F
outcome [1]: inactive
outcome [3]: inactive
outcome [4]: inactive

CCCCc1oc2ccccc2c1C(=O)c1cc(I)c(OCCN(CC)CC)c(I)c1
outcome [18]: inactive
outcome [9]: inactive

O=C(F)C(F)(F)C(F)(F)C(F)(F)C(=O)F
outcome [1]: inactive
outcome [2]: inactive
outcome [3]: inactive
outcome [4]: inactive

CCCCCCCCCCCCOS(=O)(=O)O
AC50 [6]: 99.6 µM (active)

COC(=O)C(F)(F)C(F)(F)C(F)(F)C(F)(F)C(F)(F)F
outcome [1]: inactive
outcome [3]: inactive
outcome [4]: inactive

COC(=O)C(F)(F)C(F)(F)C(F)(F)F
outcome [1]: inactive
outcome [3]: inactive
outcome [4]: inactive

FCOC(C(F)(F)F)C(F)(F)F
outcome [1]: inactive
outcome [2]: inactive
outcome [3]: inactive
outcome [4]: inactive

Cc1cc(Cc2cc(C)cc(C(C)(C)C)c2O)c(O)c(C(C)(C)C)c1
AC50 [6]: 14.2 µM (active)
